This passage reports cell viability remaining results from the supplement of paper PMC4188521.

Compound in this experiment: CCc1cnn2c(NCc3ccc[n+]([O-])c3)cc(N3CCCC[C@H]3CCO)nc12 [dinaciclib]
Put plainly: cell viability remaining relative to DMSO control; higher = less cytotoxic (more viable cells). The following applies: 100 nM; 24 h. Summed up:
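Cell lines from solid tumours, sourced from commercial cell banks, were treated with 100 nM of the test compound for 24 hr at a final DMSO level of ≤0.2%. ATP luminescence was measured with the CellTiter-Glo assay according to the manufacturer's instructions. Remaining viability is the ratio of light units in treated wells to those in DMSO-treated control wells, expressed as a percentage of the DMSO control. Each value is the mean of 2–6 plates, each with triplicate wells.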

With TOV21G, the cell viability remaining came out at 66.7%.
Turning to CAL51, the cell viability remaining is 43.8%.
In the case of T47D, the cell viability remaining was 87.6%.
The same measure for HCT8: 51.3%.
For SKNFI, the cell viability remaining is 24.1%.
The same measure for MG63: 86.8%; for COLO800: 36.9%; for H2052: 91.9%.
Next, HT29: 57.8%; CALU6: 58.4%; SKUT1: 74.7%.
The same measure for H441: 73.4%; for H508: 75.7%; for SKNDZ: 44.1%.
As for SCC9, the cell viability remaining was 64.4%.
With GRM, the cell viability remaining was determined as 47%.
For CAL27, the cell viability remaining turned out to be 11.2%.
Next, RPMI7951: 45.3%; A549: 55.3%.
Next, JIMT1: 66.2%.
For the target CAOV3, the cell viability remaining came out at 42.2%.
With MFE296, the cell viability remaining worked out at 47.4%.
In the case of A673, the cell viability remaining is 29.2%.
Regarding WM115, the cell viability remaining is 69.1%.
Regarding COLO320DM, the cell viability remaining came out at 17.1%.
In the case of KATOIII, the cell viability remaining is 87.5%.
Next, SKCO1: 89.8%.
The same measure for SW403: 74.9%.
Next, CORL105: 49%; DV90: 56.2%.
Turning to A172, the cell viability remaining amounted to 73.1%.
Consider HUPT4, for which the cell viability remaining was found to be 9.8%.
Regarding 59M, the cell viability remaining was 73.2%.
For the target SNU423, the cell viability remaining came out at 36.7%.
Next, OVCAR8: 104%; COLO704: 78.2%.
Consider HMCB, for which the cell viability remaining came to 37.5%.
Take COLO201: the cell viability remaining came out at 67.8%.
With IGROV1, the cell viability remaining was 103%.
SJSA1: the cell viability remaining was found to be 66.7%.
UACC62: the cell viability remaining came to 57.1%.
Next, COLO205: 22.4%; OV90: 99.8%; RKO: 49.6%.
The same measure for HS600T: 93.8%; for HUTU80: 27.1%.
As for PC3, the cell viability remaining turned out to be 66.2%.
The same measure for H146: 86.5%; for H1793: 91.3%.
Next, COLO684: 85.6%; SKMEL28: 56.2%.
The same measure for SKLU1: 82.6%; for KLE: 91.8%.
Consider H2452, for which the cell viability remaining was found to be 21.1%.
As to H28, the cell viability remaining worked out at 107%.
Consider H520, for which the cell viability remaining was determined as 30.8%.
Next, HT1080: 88.8%; HOS: 36.2%; ESS1: 73.5%.
Next, TOV112D: 16%.
Next, OAW28: 63.1%.
As to HS294T, the cell viability remaining amounted to 52.6%.
Turning to H446, the cell viability remaining came to 51.2%.
For the target ES2, the cell viability remaining was found to be 52.5%.
Take HEC251: the cell viability remaining worked out at 91.8%.
Next, VCAP: 37.8%.
Next, RL952: 33.4%.
